Six compounds from PubChem BioAssay (EPA / NIEHS) can be followed below.

A short description of assay [1]: ATG_PBREM_CIS: Attagene CIS-FACTORIAL HepG2 Assay for human Phenobarbital-responsive Enhancer Module (PBREM) (AID 2282955). The settings on record: HepG2 PBREM cis-reporter, Attagene multiplexed transcription; actives raise or lower the signal. The procedure, abridged: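 Fluorescence of labelled reporter cDNA fragments, resolved by capillary electrophoresis, gives mRNA induction in transfected HepG2 cells treated for 24 h; DMSO serves as negative control and baseline.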

Assay [2] has as its target Paired box protein Pax-6 (Homo sapiens) (UniProt P26367). Kind of assay: ATG_Pax6_CIS: Attagene CIS-FACTORIAL HepG2 Assay for human Paired Box 6 (PAX6) (AID 2282956). The settings on record: HepG2 CIS-FACTORIAL PAX6 reporter transcription, RNA readout; actives raise or lower the signal. The procedure, abridged: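 Multiplexed cis-reporter HepG2 system; 24 h treatment; reporter mRNA read by RT-PCR/CE fluorescence; bidirectional fit vs DMSO.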

Assay [3] is described as follows: ATG_PXRE_CIS: Attagene CIS-FACTORIAL HepG2 Assay for human Pregnane X Receptor Element (PXRE) (AID 2282957). The settings on record: HepG2 Attagene CIS-FACTORIAL PXRE reporter, mRNA; actives raise or lower the signal. The method in brief: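 Multiplexed cis-reporter assay in transiently transfected human HepG2 cells; 24 h chemical exposure. Reporter transcripts quantified by RT-PCR with fluorescent labeling and capillary electrophoresis.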

Assay [4] in a line: ATG_PPRE_CIS: Attagene CIS-FACTORIAL HepG2 Assay for human Peroxisome Proliferator-activated Response Element (PPRE) (AID 2282958). The settings on record: HepG2 PPRE cis-element reporter, Attagene transcription factor profiling; actives raise or lower the signal. The method in brief: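 Cells are first transfected transiently with the multiplexed reporter library, then dosed for 24 h. Total RNA is reverse-transcribed, amplified, fluorescently end-labeled and HpaI-cut before capillary electrophoresis; activity is fitted bidirectionally against DMSO controls.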

The nature of assay [5]: ATG_RORE_CIS: Attagene CIS-FACTORIAL HepG2 Assay for human RAR-related Orphan Receptor Element (RORE) (AID 2282959). The following applies: HepG2 Attagene cis-factorial RORE reporter, mRNA; actives raise or lower the signal. The procedure, abridged:
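Cells were HepG2 carrying transfected cis-regulated reporter constructs, dosed for 24 hours. Total RNA was reverse-transcribed and reporter cDNA amplified, fluorescently labeled and sized by capillary electrophoresis. Activity was fitted bidirectionally relative to DMSO.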

Assay [6] in a line: ATG_Sox_CIS: Attagene CIS-FACTORIAL HepG2 Assay for human SRY-box transcription factor (SOX) (AID 2282960). The settings on record: HepG2 Attagene cis-factorial SOX reporter, mRNA; actives raise or lower the signal. The procedure, abridged:
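Transient MRTU transfection of HepG2; 24 h compound incubation; TriZol RNA, oligo(dT) RT, PCR, 6-FAM primer extension, HpaI cut, CE. Bidirectional fit, DMSO = baseline.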

Assay [7] addresses Transcription factor Sp1 (Homo sapiens) (UniProt P08047). The assay is described as follows: ATG_Sp1_CIS: Attagene CIS-FACTORIAL HepG2 Assay for human Specificity Protein 1 (Sp1) (AID 2282961). The settings on record: HepG2 Sp1 cis-reporter transcription, actives raise or lower the signal. The method in brief: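 Endogenous Sp1 activity was gauged in human liver HepG2 cells bearing transfected reporter units under a cis-regulating promoter. After 24 h dosing, reporter mRNA was quantified by RT-PCR with capillary electrophoresis, and activity fitted bidirectionally versus DMSO.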

The nature of assay [8]: ATG_SREBP_CIS: Attagene CIS-FACTORIAL HepG2 Assay for human Sterol Regulatory Element Binding (SREBP) (AID 2282962). The settings on record: HepG2 Attagene cis-factorial SREBP reporter, mRNA; actives raise or lower the signal. The procedure, abridged: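 mRNA induction of transfected cis-promoter reporters in HepG2 cells, 24 h post-dose. Detection: RT-PCR with 6-FAM-labelled products, HpaI digest, capillary electrophoresis. DMSO served as negative control and baseline.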

Assay [9] concerns the target Signal transducer and activator of transcription 3 (Homo sapiens) (UniProt P40763). The assay is described as follows: ATG_STAT3_CIS: Attagene CIS-FACTORIAL HepG2 Assay for human Signal Transducer and Activator of Transcription 3 (STAT3) (AID 2282963). The following applies: HepG2, Attagene cis-factorial STAT3 reporter transcription; actives raise or lower the signal. The method in brief: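 HepG2 cells transiently transfected with multiple cis-element-driven reporter units report endogenous transcription factor activity. After 24 h compound exposure, reporter mRNA is measured by RT-PCR, 6-FAM labelling, HpaI digestion and capillary electrophoresis. Fitted bidirectionally versus DMSO.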

Assay [10] is described as follows: ATG_TA_CIS: Attagene CIS-FACTORIAL HepG2 Assay for human TA Basal Promoter (AID 2282964). The following applies: HepG2 Attagene CIS-factorial TA basal promoter reporter; actives raise or lower the signal. The procedure, abridged: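 Background internal-marker endpoint from a 52-component HepG2 cis-reporter panel. Cells treated 24 h; reporter transcripts quantified via RT-PCR and CE fluorescence against DMSO baseline.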

The nature of assay [11]: ATG_TCF_b_cat_CIS: Attagene CIS-FACTORIAL HepG2 Assay for human T-Cell-Factor with beta-catenin (TCF/b-cat) (AID 2282965). The following applies: HepG2 TCF/beta-catenin cis-reporter transcription, actives raise or lower the signal. The method in brief:
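Cells of the HepG2 line carry transiently transfected reporter units whose promoters respond to endogenous factors. Twenty-four hours post-dosing, reporter mRNA induction is measured by fluorescent RT-PCR and capillary electrophoresis, with DMSO as baseline.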

A short description of assay [12]: ATG_TAL_CIS: Attagene CIS-FACTORIAL HepG2 Assay for human TAL Basal Promoter (AID 2282966).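 Further: background control endpoint measuring basal TAL promoter reporter mRNA not a specific factor.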 The following applies: HepG2 Attagene cis-factorial TAL promoter reporter; actives raise or lower the signal. The method in brief:
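Steps: transfect HepG2 with multiple reporter transcription units; dose 24 h; isolate RNA, reverse-transcribe, PCR-amplify, label with 6-FAM, digest with HpaI; resolve by capillary electrophoresis. Bidirectional fitting against DMSO baseline.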

Assay [13] in a line: ATG_TGFb_CIS: Attagene CIS-FACTORIAL HepG2 Assay for human Transforming Growth Factor (TGF) (AID 2282967). The settings on record: HepG2 Attagene CIS TGFb reporter, mRNA transcription; actives raise or lower the signal. The method in brief:
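Liver HepG2 line, cis-factorial reporter panel, 24 h dosing. Quantitation: RT-PCR products labeled with 6-FAM, cut with HpaI, resolved by capillary electrophoresis; DMSO-referenced bidirectional analysis.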

A short description of assay [14]: ATG_VDRE_CIS: Attagene CIS-FACTORIAL HepG2 Assay for human Vitamin D Receptor Element (VDRE) (AID 2282968). The following applies: HepG2 VDRE cis-reporter transcription, actives raise or lower the signal. The procedure, abridged:
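Transiently transfected HepG2 cells carrying cis-regulated reporter transcription units were exposed for 24 h. Reporter mRNA was measured by RT-PCR with fluorescent labelling and capillary electrophoresis, and fitted in both directions against DMSO.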

In assay [15] the target is Estrogen receptor (Homo sapiens) (UniProt P03372). Kind of assay: ATG_ERa_TRANS: Attagene TRANS-FACTORIAL HepG2 Assay for human Estrogen Receptor alpha (ERa) (AID 2282970; active means hit-call score of the fitted dose curve at least 0.9, where 1 is the maximum). The settings on record: HepG2 Attagene TRANS ERa GAL4 reporter, mRNA. The method in brief:
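Multiplexed cell-based reporter format in HepG2: chimeric ERa-Gal4 protein drives GAL4-UAS reporter transcription. Fluorescent reporter mRNA quantified by capillary electrophoresis 24 hours after dosing; endpoint fitted as signal gain against DMSO.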

The target of assay [16] is Steroid hormone receptor ERR1 (Homo sapiens) (UniProt P11474). The assay is described as follows: ATG_ERRa_TRANS: Attagene TRANS-FACTORIAL HepG2 Assay for human Estrogen-Related Receptor alpha (ERRa) (AID 2282971; active means hit-call score of the fitted dose curve at least 0.9, where 1 is the maximum). The following applies: HepG2 Attagene TRANS reporter, ERRa transactivation. The procedure, abridged: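 Signal gain relative to DMSO for an ERRa-Gal4 chimeric receptor, read as reporter mRNA by RT-PCR/capillary electrophoresis. Human HepG2 liver cells, transient multiplex reporter transfection, 24 h chemical exposure.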

Assay [17] addresses X-box-binding protein 1 (Homo sapiens) (UniProt P17861). The assay is described as follows: ATG_Xbp1_CIS: Attagene CIS-FACTORIAL HepG2 Assay for human X-box Binding Protein 1 (XBP1) (AID 2282972). The settings on record: HepG2 XBP1 cis-element reporter, Attagene multiplex; actives raise or lower the signal. The method in brief:
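Fluorescence-labelled cDNA fragments from reporter transcripts, separated by capillary electrophoresis, give the signal. Source: HepG2 cells transfected with promoter-driven reporter units, harvested 24 h post-dose. DMSO served as reference for bidirectional curve fitting.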

The nature of assay [18]: ATG_M_19_TRANS: Attagene TRANS-FACTORIAL HepG2 Assay for M19 Transcription Factor (Internal Marker) (AID 2282974; active means hit-call score of the fitted dose curve at least 0.9, where 1 is the maximum). The settings on record: HepG2 Attagene TRANS-FACTORIAL M19 internal marker reporter. The method in brief:
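Cells: human HepG2, transiently transfected with multiplexed reporter transcription units. Exposure: 24 h. Detection: RT-PCR of reporter mRNA with capillary electrophoresis. Analysis: gain-of-signal vs DMSO.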

The target of assay [19] is Androgen receptor (Homo sapiens) (UniProt P10275). Kind of assay: ATG_AR_TRANS: Attagene TRANS-FACTORIAL HepG2 Assay for human Androgen Receptor (AR) (AID 2282973; active means hit-call score of the fitted dose curve at least 0.9, where 1 is the maximum). The settings on record: HepG2 Attagene TRANS-FACTORIAL AR reporter transcription. The procedure, abridged: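 Chimeric nuclear receptor–Gal4 activity was assessed in human HepG2 hepatocytes after 24 h chemical dosing. Induced reporter mRNA was detected via labelled RT-PCR fragments on capillary electrophoresis, and gain of signal was analysed against DMSO.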

For assay [20], the target named is Nuclear receptor subfamily 1 group I member 3 (Homo sapiens) (UniProt Q14994). The assay is described as follows: ATG_CAR_TRANS: Attagene TRANS-FACTORIAL HepG2 Assay for human Constitutive Androstane Receptor (CAR) (AID 2282969; active means hit-call score of the fitted dose curve at least 0.9, where 1 is the maximum;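 further: activators raise reporter mRNA above DMSO so AC50 marks induction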). The following applies: HepG2 Attagene TRANS-FACTORIAL CAR reporter. The procedure, abridged:
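HepG2 cells transiently transfected with GAL4-UAS reporter units; TRANS format reads activity of exogenous chimeric NR-Gal4 protein. After 24 h dosing, reporter mRNA quantified by RT-PCR, 6-FAM labelling and capillary electrophoresis; gain of signal fitted against DMSO.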

Structures are written as SMILES. Where “and” joins values, the source holds several entries; their conditions need not be identical. Identical values can stand only once. Records with an inconclusive call do not appear. Calls of active or inactive are those of the source. How the source made its calls, unless noted: active means hit-call score of the fitted dose curve at least 0.9, where 1 is the maximum; inactive means score below 0.9.

Sequence of X-box-binding protein 1 (Homo sapiens) (P17861 whole entry, looked up, the tested form may be a part): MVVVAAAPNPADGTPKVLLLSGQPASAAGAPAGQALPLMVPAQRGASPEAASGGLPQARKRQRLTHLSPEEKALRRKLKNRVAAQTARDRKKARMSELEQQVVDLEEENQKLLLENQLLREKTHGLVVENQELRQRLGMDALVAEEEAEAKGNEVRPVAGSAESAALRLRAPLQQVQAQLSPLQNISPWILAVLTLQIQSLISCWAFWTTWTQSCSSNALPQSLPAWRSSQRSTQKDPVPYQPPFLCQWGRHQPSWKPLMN
Sequence of Steroid hormone receptor ERR1 (Homo sapiens) (P11474 whole entry, looked up, the tested form may be a part): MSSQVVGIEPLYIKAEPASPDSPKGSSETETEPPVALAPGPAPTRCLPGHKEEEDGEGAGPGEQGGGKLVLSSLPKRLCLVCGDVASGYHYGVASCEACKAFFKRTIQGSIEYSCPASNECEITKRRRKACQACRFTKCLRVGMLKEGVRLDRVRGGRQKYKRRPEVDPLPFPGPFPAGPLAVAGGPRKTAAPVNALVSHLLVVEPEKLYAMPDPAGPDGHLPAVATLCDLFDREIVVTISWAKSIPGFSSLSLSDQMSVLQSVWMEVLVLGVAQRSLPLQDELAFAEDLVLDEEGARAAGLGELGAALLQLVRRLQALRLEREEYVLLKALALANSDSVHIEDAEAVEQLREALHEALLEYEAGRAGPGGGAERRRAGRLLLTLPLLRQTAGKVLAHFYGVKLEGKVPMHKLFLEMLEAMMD
Sequence of Estrogen receptor (Homo sapiens) (P03372 whole entry, looked up, the tested form may be a part): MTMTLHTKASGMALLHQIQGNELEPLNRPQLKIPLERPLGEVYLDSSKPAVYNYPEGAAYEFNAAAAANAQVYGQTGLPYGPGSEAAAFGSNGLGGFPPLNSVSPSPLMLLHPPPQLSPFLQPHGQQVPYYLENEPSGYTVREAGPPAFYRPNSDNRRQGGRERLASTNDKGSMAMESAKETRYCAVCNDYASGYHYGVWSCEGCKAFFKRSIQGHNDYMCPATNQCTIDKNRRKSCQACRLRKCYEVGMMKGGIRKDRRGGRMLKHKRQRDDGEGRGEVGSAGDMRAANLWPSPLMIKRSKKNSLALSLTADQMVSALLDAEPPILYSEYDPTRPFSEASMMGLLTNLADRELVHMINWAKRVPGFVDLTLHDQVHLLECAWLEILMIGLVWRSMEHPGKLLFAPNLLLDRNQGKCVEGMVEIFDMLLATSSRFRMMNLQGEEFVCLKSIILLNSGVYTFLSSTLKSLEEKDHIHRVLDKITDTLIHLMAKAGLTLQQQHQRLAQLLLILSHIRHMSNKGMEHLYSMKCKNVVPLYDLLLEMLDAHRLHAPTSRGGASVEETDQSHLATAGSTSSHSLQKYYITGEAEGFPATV
Sequence of Transcription factor Sp1 (Homo sapiens) (P08047 whole entry, looked up): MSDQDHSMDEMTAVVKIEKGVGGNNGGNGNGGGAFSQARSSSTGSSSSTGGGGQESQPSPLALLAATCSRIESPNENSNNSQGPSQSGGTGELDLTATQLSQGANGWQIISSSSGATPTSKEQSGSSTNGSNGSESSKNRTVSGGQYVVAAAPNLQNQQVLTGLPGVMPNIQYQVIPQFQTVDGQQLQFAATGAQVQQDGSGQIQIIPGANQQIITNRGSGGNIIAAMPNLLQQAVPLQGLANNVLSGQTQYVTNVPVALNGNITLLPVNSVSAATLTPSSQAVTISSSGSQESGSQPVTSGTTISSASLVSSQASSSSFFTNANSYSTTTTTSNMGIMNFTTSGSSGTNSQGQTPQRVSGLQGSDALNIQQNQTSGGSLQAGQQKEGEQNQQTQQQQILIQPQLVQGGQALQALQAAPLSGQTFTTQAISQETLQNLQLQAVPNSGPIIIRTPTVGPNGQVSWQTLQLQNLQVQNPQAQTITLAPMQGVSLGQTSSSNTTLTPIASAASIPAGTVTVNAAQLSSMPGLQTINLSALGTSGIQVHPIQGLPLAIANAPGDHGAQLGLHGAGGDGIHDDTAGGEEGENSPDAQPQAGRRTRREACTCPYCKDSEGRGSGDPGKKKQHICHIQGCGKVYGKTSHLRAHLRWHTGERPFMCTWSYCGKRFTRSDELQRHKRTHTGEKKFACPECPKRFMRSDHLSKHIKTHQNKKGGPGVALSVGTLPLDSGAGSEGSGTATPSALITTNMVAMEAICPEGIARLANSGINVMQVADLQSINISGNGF
Sequence of Signal transducer and activator of transcription 3 (Homo sapiens) (P40763 whole entry, looked up): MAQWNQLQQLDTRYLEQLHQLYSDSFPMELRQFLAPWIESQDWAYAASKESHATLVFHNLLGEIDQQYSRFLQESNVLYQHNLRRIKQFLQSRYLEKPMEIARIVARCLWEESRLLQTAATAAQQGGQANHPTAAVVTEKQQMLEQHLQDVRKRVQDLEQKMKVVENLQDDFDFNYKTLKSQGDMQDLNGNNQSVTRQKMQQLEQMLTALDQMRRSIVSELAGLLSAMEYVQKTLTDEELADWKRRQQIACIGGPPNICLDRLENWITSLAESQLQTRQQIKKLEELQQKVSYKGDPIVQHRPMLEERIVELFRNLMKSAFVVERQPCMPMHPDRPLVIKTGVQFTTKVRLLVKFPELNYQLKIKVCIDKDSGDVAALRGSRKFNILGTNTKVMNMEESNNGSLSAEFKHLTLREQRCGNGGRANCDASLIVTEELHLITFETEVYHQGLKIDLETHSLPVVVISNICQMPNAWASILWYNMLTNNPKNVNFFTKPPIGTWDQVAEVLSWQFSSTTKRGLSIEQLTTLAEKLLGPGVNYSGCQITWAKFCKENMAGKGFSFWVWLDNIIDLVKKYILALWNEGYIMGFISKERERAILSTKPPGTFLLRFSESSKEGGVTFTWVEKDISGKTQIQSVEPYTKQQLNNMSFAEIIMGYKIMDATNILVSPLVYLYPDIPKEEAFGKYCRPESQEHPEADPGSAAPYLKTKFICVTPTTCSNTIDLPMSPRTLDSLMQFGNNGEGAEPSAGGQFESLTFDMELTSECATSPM
Sequence of Androgen receptor (Homo sapiens) (P10275 whole entry, looked up, the tested form may be a part): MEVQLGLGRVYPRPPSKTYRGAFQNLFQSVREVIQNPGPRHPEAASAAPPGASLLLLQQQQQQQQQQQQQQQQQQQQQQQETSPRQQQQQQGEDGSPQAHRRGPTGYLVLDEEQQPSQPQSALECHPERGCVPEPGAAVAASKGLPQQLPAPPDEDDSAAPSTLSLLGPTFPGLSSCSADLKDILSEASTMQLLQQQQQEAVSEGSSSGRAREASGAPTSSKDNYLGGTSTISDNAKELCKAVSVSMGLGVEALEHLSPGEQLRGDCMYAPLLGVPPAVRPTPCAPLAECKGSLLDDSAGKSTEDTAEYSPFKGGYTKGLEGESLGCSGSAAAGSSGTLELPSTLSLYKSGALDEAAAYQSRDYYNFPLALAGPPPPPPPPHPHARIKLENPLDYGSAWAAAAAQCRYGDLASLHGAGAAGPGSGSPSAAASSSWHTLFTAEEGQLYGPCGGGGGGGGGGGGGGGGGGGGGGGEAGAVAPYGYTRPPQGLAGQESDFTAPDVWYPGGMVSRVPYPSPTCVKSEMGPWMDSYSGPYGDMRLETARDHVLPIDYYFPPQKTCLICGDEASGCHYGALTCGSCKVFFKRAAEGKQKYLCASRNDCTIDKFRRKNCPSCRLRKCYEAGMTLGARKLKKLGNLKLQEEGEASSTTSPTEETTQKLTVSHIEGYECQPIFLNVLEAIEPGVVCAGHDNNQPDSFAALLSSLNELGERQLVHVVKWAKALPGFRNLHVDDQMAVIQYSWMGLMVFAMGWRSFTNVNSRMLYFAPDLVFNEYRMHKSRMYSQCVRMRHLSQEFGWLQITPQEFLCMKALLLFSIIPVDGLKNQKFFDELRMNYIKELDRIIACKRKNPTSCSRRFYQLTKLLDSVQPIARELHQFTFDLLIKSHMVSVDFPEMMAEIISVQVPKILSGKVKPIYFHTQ
Sequence of Paired box protein Pax-6 (Homo sapiens) (P26367 whole entry, looked up): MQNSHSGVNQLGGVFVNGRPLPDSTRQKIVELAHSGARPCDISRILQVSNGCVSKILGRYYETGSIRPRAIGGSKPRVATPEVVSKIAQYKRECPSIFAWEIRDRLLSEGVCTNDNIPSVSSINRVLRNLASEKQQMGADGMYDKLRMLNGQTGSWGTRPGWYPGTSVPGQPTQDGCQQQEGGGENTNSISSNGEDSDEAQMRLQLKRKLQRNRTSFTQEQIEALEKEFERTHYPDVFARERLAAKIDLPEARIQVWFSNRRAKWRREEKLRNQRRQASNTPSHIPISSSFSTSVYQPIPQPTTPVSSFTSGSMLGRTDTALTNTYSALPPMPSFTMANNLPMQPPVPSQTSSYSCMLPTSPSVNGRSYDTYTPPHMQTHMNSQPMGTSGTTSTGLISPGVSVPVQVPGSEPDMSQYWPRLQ
Sequence of Nuclear receptor subfamily 1 group I member 3 (Homo sapiens) (Q14994 whole entry, looked up, the tested form may be a part): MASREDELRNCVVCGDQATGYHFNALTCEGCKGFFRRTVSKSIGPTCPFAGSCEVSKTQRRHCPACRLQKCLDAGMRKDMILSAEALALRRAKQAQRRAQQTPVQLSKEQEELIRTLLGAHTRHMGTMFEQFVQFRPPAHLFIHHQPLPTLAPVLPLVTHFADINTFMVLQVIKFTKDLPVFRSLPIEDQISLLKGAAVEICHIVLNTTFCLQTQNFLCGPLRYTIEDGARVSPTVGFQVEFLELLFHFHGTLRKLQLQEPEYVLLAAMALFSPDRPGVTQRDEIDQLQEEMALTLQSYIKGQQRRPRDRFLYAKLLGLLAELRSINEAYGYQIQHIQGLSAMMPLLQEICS

Take `O=[N+]([O-])c1ccc(Cl)c(Cl)c1`: the outcome in assay [1], in [2], in assay [4], in assay [5], in [6] and in assay [7] was inactive. Besides, the outcome in [8], in assay [9], in [10], in [11], in [12] and in assay [13] was inactive. Besides, the compound was called inactive in [14], in assay [15], in assay [16], in [17] and in [18]. Also, the AC50 in assay [3] was 49.2 µM (active).
For `OCC(F)(F)OC(F)(F)C(F)(F)OC(F)(F)C(F)(F)OC(F)(F)CO`, the result in assay [1], in [2], in assay [4], in assay [5], in [6] and in [7] was inactive. Moreover, the outcome in assay [8], in assay [9], in assay [10], in [12], in assay [13] and in assay [16] was inactive. Moreover, the outcome in assay [17], in assay [19] and in [18] was inactive. Further, the AC50 in assay [3] was 13.9 µM (active); in assay [11] it was 9.92 µM (active); in assay [14], 18.6 µM (active); in assay [15], 0.281 µM (active).
Consider `O=C(O)C(F)(F)OC(F)(F)C(F)(F)OC(F)(F)F`, for which the outcome in assay [1], in assay [2], in assay [3], in assay [5], in assay [6] and in assay [7] was inactive. Moreover, the compound was called inactive in assay [8], in assay [9], in assay [10], in assay [11], in [12] and in assay [13]. Besides, the outcome in [14], in assay [20], in [15], in [16], in assay [17] and in assay [19] was inactive. Besides, the compound was classed as inactive in assay [18]. The concentration at half-maximal activity (AC50) in assay [4] is 96.5 µM (active) and 114 µM (active).
For the compound `CCN(CC)C1CCCCC1`, the result in [1], in assay [2], in [3], in [4], in assay [5] and in [6] was inactive. The call in assay [7], in assay [8], in assay [9], in assay [10], in assay [11] and in [12] was inactive. For the same compound, the outcome in assay [13], in assay [14], in assay [20], in assay [15], in [16] and in [17] was inactive.
As for `Cc1cccc(N)c1`, the outcome in [1], in [2], in assay [3], in assay [4], in [5] and in assay [6] was inactive. For the same compound, the result in [7], in assay [8], in assay [9], in assay [10], in assay [11] and in assay [12] was inactive. Further, the compound was called inactive in assay [13], in [14] and in assay [17].
With `c1ccc2c(c1)Nc1ccccc1S2`, the result in assay [1], in assay [2], in assay [4], in assay [5], in assay [6] and in assay [7] was inactive. In addition, the compound was classed as inactive in assay [8], in assay [9], in [10], in assay [11], in assay [12] and in assay [13]. The compound was called inactive in [20], in [16], in assay [17] and in assay [18]. For the same compound, the AC50 in [3] is 17.1 µM (active); in assay [15], 11.7 µM (active).

In general, AC50 refers to the midpoint of the concentration-response curve, whichever way the signal moves.
